Assay in all cases: NCI-60 one-dose screen, 48 h (100 = growth as untreated, 0 = no growth, -100 = all killed)
Holding throughout (conditions): 10 µM unless noted

In assay [1] the test system is SR leukemia.
Assay [2] has as its system RPMI-8226 leukemia.
Assay [3] deals with OVCAR-8 ovarian.
The subject of assay [4] is OVCAR-5 ovarian.
For assay [5], the system named is OVCAR-4 ovarian.
Assay [6] concerns SK-OV-3 ovarian.
Assay [7] has as its system IGROV1 ovarian.
Assay [8] deals with OVCAR-3 ovarian.
Assay [9] deals with HS 578T breast.
The test system of assay [10] is NCI/ADR-RES ovarian.
Assay [11] deals with T-47D breast.
In assay [12] the test system is BT-549 breast.
In assay [13] the test system is MDA-MB-435 melanoma.
Assay [14] concerns SW-620 colon.
For assay [15], the system named is MCF7 breast.
In assay [16] the test system is HCT-116 colon.
Assay [17] has as its system HCC-2998 colon.
For assay [18], the system named is KM12 colon.

The panel holds about 83,000 compounds, 20% with a hit somewhere; the sample as a whole holds those more often.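 Percent growth is the endpoint: 0 to 100 indicates growth inhibition (40 means 60% inhibition), 0 means no net growth, and negative values indicate cell death.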 Values without a mark were called inactive. Activity calls are given as the source filed them. How the source made its calls: active means growth percent below 10; inactive means the rest.

Take `Cc1cc(Cl)nc(N2CCN(CCNc3ccnc4cc(Cl)ccc34)CC2)n1`: the growth is -7.81% (active) in assay [1]; 13.5% in assay [2]; 61.5% in [3]; 66.6% in [4]; 40.1% in assay [5]; 56.9% in assay [6]. Besides, the growth is 61% in assay [7]; 60.7% in assay [8]; 76.8% in assay [9]; 45.2% in [10]; 19.5% in assay [11]; 47% in assay [12]. Moreover, the growth in assay [13] was 50.2%; in assay [14], 45.3%; in assay [15], 26.8%; in assay [16], 25.3%; in assay [17], -3.07% (active); in [18], 55.7%.

Turning to `O=[N+]([O-])c1c(O)c(Cl)cc(Cl)c1Cl`, the growth in [1] is 87.9%; in assay [2] it was 97.9%; in [3], 101%; in assay [4], 91.6%; in assay [5] it was 109%; in assay [6], 99.2%. Also, the growth in assay [7] was 111%; in assay [8], 111%; in assay [9], 117%; in [10] it was 95.6%; in assay [11] it was 97.6%; in assay [12], 106%. Further, the growth in assay [13] was 114%; in [14], 115%; in assay [15], 98.8%; in [16] it was 100%; in assay [17], 96.5%; in assay [18], 112%.

Regarding `N=C(N)c1ccc(OCCSCCOc2ccc(C(=N)N)cc2)cc1`, the growth is 73.1% in assay [1]; 73.9% in [2]; 64% in assay [3]; 77.6% in assay [4]; 64.7% in assay [5]; 82% in [6]. The growth in assay [7] was 93.3%; in assay [8], 86.4%; in [9], 85.4%; in assay [10], 97.7%; in [11], 50.5%; in assay [12] it was 11.1%. Moreover, the growth is 79.9% in [13]; 87.6% in assay [14]; 58.1% in assay [15]; 68.4% in assay [16]; 79.7% in assay [17]; 62.2% in [18].

Consider `Cc1ccc(NC(=O)c2sc3nc(C)c(C(O)c4ccccc4)cc3c2N)cc1` (configuration not stated), for which the growth in assay [1] was 1.92% (active); in [2] it was 5.22% (active); in assay [3] it was 18.6%; in assay [4], 34.6%; in assay [5], 46.1%; in [6], 14.7%. The growth in assay [7] was 28.4%; in assay [8] it was 5.7% (active); in assay [9] it was 9.32% (active); in assay [10], 7.94% (active); in assay [11], 42.3%; in assay [12], 61.6%. For the same molecule, the growth in [13] is -13.1% (active); in assay [14] it was 23.1%; in assay [15] it was 19.2%; in [16] it was 13.7%; in [17], 12.1%; in assay [18], 16.8%.

Consider `C/C=C1/CN(CCCCC)CC[C@H]1C(=O)c1cc2ccccc2[nH]1`, for which the growth in assay [1] is 98.4%; in assay [2], 94.9%; in assay [3], 91.7%; in [4] it was 96.3%; in assay [5], 86.6%; in assay [6], 83.3%. In addition, the growth in [7] was 98.5%; in assay [8], 94%; in [9], 97.3%; in [10] it was 93.6%; in assay [11], 82.6%; in assay [12], 97.4%. The growth was 97.8% in assay [13]; 87% in assay [14]; 89.3% in assay [15]; 66.5% in assay [16]; 101% in [17]; 109% in assay [18].

Consider `CCOC(=O)c1cn2ncnc(Oc3ccc(NC(=O)NC4CC4)c(Cl)c3)c2c1C`, for which the growth in [1] is 77.5%; in [2], 61.3%; in [3] it was 98.6%; in assay [4], 108%; in [5] it was 53.2%; in assay [6], 111%. In addition, the growth was 87.6% in [7]; 107% in [8]; 100% in assay [9]; 90.3% in assay [10]; 71.9% in assay [11]; 96.1% in assay [12]. Also, the growth was 96.4% in assay [13]; 97.1% in [14]; 90.5% in assay [15]; 95.1% in [16]; 101% in assay [17]; 102% in assay [18].

For `CSc1nc(-c2ccco2)c(C#N)c(=O)n1C`, the growth was 74.9% in assay [1]; 91.8% in assay [2]; 108% in assay [3]; 109% in assay [4]; 103% in assay [5]; 97% in assay [6]. Besides, the growth in assay [7] is 105%; in assay [8] it was 104%; in [9], 97%; in assay [10] it was 51.2%; in [11], 107%; in [12], 92.6%. The growth in assay [13] is 102%; in [14] it was 97%; in assay [15] it was 98%; in assay [16], 100%; in assay [17], 1.62% (active); in assay [18], 103%.

For `Cc1c2ccccc2nc2cc3c(cc12)[C@H]1CC[C@]2(C)C(=O)CC[C@H]2[C@@H]1CC3`, the growth is 92.9% in assay [1]; 79.5% in [2]; 92.5% in assay [3]; 97.6% in [4]; 95.8% in assay [5]; 124% in [6]. Moreover, the growth is 101% in assay [7]; 104% in assay [8]; 86.3% in assay [9]; 103% in [10]; 103% in [11]; 96% in [12]. In addition, the growth was 95.6% in assay [13]; 99.8% in assay [14]; 115% in [15]; 90.2% in assay [16]; 109% in assay [17]; 95.4% in assay [18].

For the molecule `Cc1cc2oc(/C=C/c3ccccc3)cc(=O)c2c(C)c1Cl`, the growth in [1] is 78.3%; in assay [2], 94%; in assay [3], 100%; in assay [4] it was 104%; in assay [5] it was 99%; in assay [6], 96.3%. Moreover, the growth in [7] is 109%; in [8] it was 108%; in assay [9], 119%; in assay [10], 97.8%; in assay [11], 87%; in assay [12], 101%. Further, the growth was 95.9% in assay [13]; 100% in [14]; 98% in [15]; 105% in assay [16]; 106% in [17]; 109% in [18].

Values taken from PubChem BioAssay (NCI).
